Source: PubChem (National Center for Advancing Translational Sciences (NCATS))
Only a selection was taken, and hits are over-represented in it overall.
p53null 39C kill = qHTS Screen for Compounds that Selectively Target Cancer Cells with p53 Mutations: Cytotoxicity of p53 Null Cells at the Nonpermissive Temperature | H1299 p53-null (neo) cells, 39C, ATPlite viability, 24 h | 55,000 tested, 0.97% active | Potency, µM (series often up to 46.1 µM), for inactives: at the top dose activity, negative = cell killing, hits mostly cytotoxic;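 further: potency means the concentration at half of the fitted maximal effect; 0% = DMSO only and -100% = full killing by 100 µM tamoxifen; nearly all actives have a fitted effect of over 50% in size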
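H1299 lung cancer cells, p53-null (H1299-neo) or expressing p53 A138V (H1299-p53A138V), were plated overnight at 37C, then exposed to compounds at up to 46 uM for 24 hr at 39C. Viability was read by ATP-based luminescence.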
NTMT1 inh = Primary qHTS for Inhibitors of N-terminal methyltransferase 1 (NTMT1): MTaseGlo Assay | N-terminal Xaa-Pro-Lys N-methyltransferase 1 (Homo sapiens), Q9BV86 | NTMT1 MTase-Glo SAH luminescence, purified enzyme | Potency, µM (titrated, usually from 114 µM), for inactives: top-dose activity change, negative = inhibition, usual class: inhibitors | 59,000 tested, 2.5% active | AID 1645870, 2021;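 further: potency means the concentration at half of the fitted maximal effect; plate controls were DMSO vehicle for no effect and no enzyme for full effect; nearly all actives have a fitted effect of over 65% in size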
CLK4 KinaseGlo = Confirmation Assay for Inhibitors of CDC-like Kinase 4 (Kinase-Glo Assay): SAR round 2; shares compounds with NTMT1 inh; recombinant Clk4, Kinase-Glo ATP luminescence, 4.5 h; Potency, µM (doses to about 76.9 µM), without a hit: at the top dose activity, negative = inhibition, hits mostly inhibitors; 90 tested, 90% active
Sfp qHTS opt = qHTS Assay for Inhibitos of Bacillus subtilis Sfp phosphopantetheinyl transferase (PPTase): Chemistry Optimization Followup; 230 tested, 78% active; AID 540350, 2011; purified Sfp PPTase enzyme activity, qHTS; Potency, µM (highest dose often 114 µM), without a hit: top-dose activity change, negative = inhibition, actives largely listed as inhibitors; shares compounds with NTMT1 inh
HM489 growth = qHTS for Inhibitos of Bacillus subtilis Sfp phosphopantetheinyl transferase (PPTase): Chemistry Optimization Followup in B. Subtilis HM489 | shares compounds with NTMT1 inh | B. subtilis HM489 (acpS-) growth, BacTiter-Glo, 5 h | Potency, µM (titrated, usually from 114 µM), without a hit: at the highest dose activity change, negative = inhibition, actives largely listed as inhibitors | 220 tested, 50% active | AID 540353, 2011
Sfp gel opt = Gel-Based Assay for Inhibitos of Bacillus subtilis Sfp phosphopantetheinyl transferase (PPTase): Chemistry Optimization Followup. shares compounds with NTMT1 inh. purified Sfp PPTase, gel-based product detection. Potency, µM (series often up to 250 µM), inactives show at the top dose activity change, negative = inhibition, usual class: inhibitors. 220 tested, 54% active
Sfp SAR2 = qHTS Assay for Inhibitors of Bacillus subtilis Sfp phosphopantetheinyl transferase (PPTase): SAR Round 2 | shares compounds with NTMT1 inh | purified Sfp enzyme, PPTase activity, qHTS | Potency, µM (top dose mostly 57.1 µM), without a hit: at the top dose activity change, negative = inhibition, usual class: inhibitors | 230 tested, 87% active | AID 602370, 2012
HSD17B4 inh = Extended Characterization of HPGD Inhibitors: Counterscreen Against HSD17b4 | shares compounds with NTMT1 inh | purified HSD17B4, estradiol/NAD+, NADH fluorescence | Potency, µM (doses to about 57.1 µM), inactives show at the highest dose activity change, negative = inhibition, usual class: inhibitors | 230 tested, 10% active | AID 743187, 2013
ALDH1A1 counter = Extended Characterization of HPGD Inhibitors: Counterscreen Against ALDH1A1; shares compounds with NTMT1 inh; recombinant ALDH1A1, NADH fluorescence, propionaldehyde/NAD+; Potency, µM (top dose mostly 57.1 µM), inactives show top-dose activity change, negative = inhibition, hits mostly inhibitors; 230 tested, 93% active; AID 743195, 2013
NNMT counter = Counterscreen qHTS for Inhibitors of N-terminal methyltransferase 1 (NTMT1): NNMT MTaseGlo assay. 120 tested, 10% active. NNMT MTase-Glo luminescence, SAH detection. AID 1645878, 2021. shares compounds with NTMT1 inh. Potency, µM (top dose mostly 57.1 µM), for inactives: at the top dose activity, negative = inhibition, most hits filed as inhibitors
Target sequence (P40261 whole entry, looked up): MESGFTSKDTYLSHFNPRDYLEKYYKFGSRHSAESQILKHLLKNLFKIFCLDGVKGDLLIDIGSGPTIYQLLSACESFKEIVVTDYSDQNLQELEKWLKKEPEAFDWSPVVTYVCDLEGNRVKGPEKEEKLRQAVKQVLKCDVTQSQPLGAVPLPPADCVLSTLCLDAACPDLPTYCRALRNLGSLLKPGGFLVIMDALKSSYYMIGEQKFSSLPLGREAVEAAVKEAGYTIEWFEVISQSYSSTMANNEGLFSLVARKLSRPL
The depositor's hits bear a star; ? = inconclusive; · = not tested or not shown; [ ] = another dose, or the depositor's remark. The call rests on the fitted dose curve; in most records, active means well fitted curve in the direction sought with a large enough effect; inconclusive means small, poorly fitted or top-dose-only effect, or another doubt; inactive means no such curve, though single readings can be large; an effect the other way counts as inactive or inconclusive.

SMILES	p53null 39C kill	NTMT1 inh	NNMT counter	others
CN1CCN(C(=O)[C@H](Cc2ccc(O[S+](=O)([O-])c3cccc4cnccc34)cc2)N[S+](=O)([O-])c2cccc3cnccc23)CC1	·	-1%	·
CC(=O)N1CCC[C@H]1C(=O)N[C@@H](Cc1cnc[nH]1)C(=O)N[C@@H](CO)C(=O)N[C@@H](CS)C(=O)N[C@@H](CC(N)=O)C(N)=O	·	12%	·
COc1cc(N2CCN(C(C)=O)CC2)ccc1Nc1ncc(Cl)c(Nc2ccc(N3CCN(C(C)=O)CC3)cc2OC)n1	·	20µM*	?
COc1cccc(Nc2ncc3ncc(=O)n(C)c3n2)c1	·	·	·	CLK4 KinaseGlo=0.92µM*
NCC(CNc1nc(Nc2cccc(NC(=O)N3CCCC3)c2)ncc1I)C(=O)c1cccs1 (stereo not drawn)	·	?	?
CC(=O)c1ccc(N2CCN(C(=S)Nc3ccccc3F)CC2)cc1	16%[1.84 µM]	·	·
Cc1cc(C)nc(NC(=S)N2CCN(c3ccc4c(c3)OCO4)CC2)c1	·	28µM*	·	Sfp qHTS opt=9.4µM*;HM489 growth=6%;Sfp gel opt=0.63µM*;Sfp SAR2=14µM*;HSD17B4 inh=?;ALDH1A1 counter=4.3µM*
COc1cccc(Nc2ncc3nc(-c4cn(C)c5ccccc45)c(=O)n(CCC#N)c3n2)c1	·	·	·	CLK4 KinaseGlo=?
CC[C@@H](C)Nc1cc(C(=O)NC2CC3CC[C@@H](C2)N3c2ccc(C(=O)C3CC3)cn2)c(C)cc1C(N)=O (stereo partly drawn)	·	4%[57.5 µM]	-21%
Cc1cc(C)nc(NC(=S)N2CCN(c3ccc4occc4c3)CC2)c1	·	?	·	Sfp qHTS opt=3.7µM*;HM489 growth=?;Sfp gel opt=4µM*;Sfp SAR2=4.6µM*;HSD17B4 inh=?;ALDH1A1 counter=17µM*
CCN1CCN(Cc2ccc(Nc3ncc(F)c(-c4cc(F)c5nc(C)n(C(C)C)c5c4)n3)nc2)CC1	·	10µM*	?
